Results reported in the supplement of paper PMC8728848.
The sample as a whole holds a higher share of the strongest signals than the screen did.

What was measured:
Assay in all cases: glycan array binding signal (z-score within array); higher = stronger binding
Conditions in all cases: glycan notation: IUPAC condensed, linker removed
[1] = molecular target: Fuc(a1-2)Gal(b1-3)[Fuc(a1-4)]GlcNAc
Procedure, shortened: (§1)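 Columns mapping to the same glycan were averaged after glycan names were converted to IUPAC-condensed notation. The data come from 3228 arrays in the Consortium for Functional Glycomics database, limited to those with an available protein sequence. Binding is reported as a within-array Z-score averaged across arrays of one protein sequence and across linkers.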

[2] = molecular target: Fuc(a1-2)Gal(b1-4)GlcNAc(b1-3)Gal(b1-4)GlcNAc
Procedure, shortened: as §1

[3] = molecular target: Fuc(a1-2)Gal6S(b1-4)GlcNAc
Procedure, shortened: as §1

[4] = molecular target: Fuc(a1-2)[Gal(a1-3)]Gal(b1-3)GlcNAc
Procedure, shortened: as §1

[5] = molecular target: Fuc(a1-2)[Gal(a1-3)]Gal(b1-4)Glc
Procedure, shortened: as §1

[6] = molecular target: Fuc(a1-2)[Gal(a1-3)]Gal(b1-4)GlcNAc
Procedure, shortened: as §1

[7] = molecular target: Fuc(a1-3)[Gal(b1-4)]Glc6S
Procedure, shortened: as §1

[8] = molecular target: Fuc(a1-3)[Gal(b1-4)]GlcNAc(b1-3)Gal(b1-3)[Fuc(a1-4)]GlcNAc
Procedure, shortened: as §1

[9] = molecular target: Fuc(a1-3)[Gal(b1-4)]GlcNAc(b1-4)Gal(b1-4)[Fuc(a1-3)]GlcNAc(b1-4)Gal(b1-4)[Fuc(a1-3)]GlcNAc
Procedure, shortened: as §1

[10] = molecular target: Gal(a1-3)Gal(b1-4)[Fuc(a1-3)]GalNAc
Procedure, shortened: as §1

[11] = molecular target: Gal(a1-3)[Gal(a1-4)]Gal(b1-4)GlcNAc
Procedure, shortened: as §1

Gal(a1-4)Gal(b1-4)Gal = molecular target: Gal(a1-4)Gal(b1-4)Gal
Procedure, shortened: as §1

Gal(a1-4)Gal(b1-4)GalNAc = molecular target: Gal(a1-4)Gal(b1-4)GalNAc
Procedure, shortened: as §1

Gal(b1-3)Gal = molecular target: Gal(b1-3)Gal
Procedure, shortened: as §1

[12] = molecular target: Gal(b1-3)[Fuc(a1-4)]GlcNAc(b1-3)Gal(b1-4)GlcNAc
Procedure, shortened: as §1

[13] = molecular target: Gal(b1-4)GlcNAc(b1-3)Gal(b1-4)GlcNAc
Procedure, shortened: as §1

[14] = molecular target: Gal3S(b1-3)[Fuc(a1-4)]GlcNAc
Procedure, shortened: as §1

GalNAc(a1-3)GalNAc = molecular target: GalNAc(a1-3)GalNAc
Procedure, shortened: as §1

[15] = molecular target: GlcNAc(b1-2)Man(a1-3)[GlcNAc(b1-2)Man(a1-6)]Man(b1-4)GlcNAc(b1-4)GlcNAc
Procedure, shortened: as §1

GlcNAc(b1-3)Gal = molecular target: GlcNAc(b1-3)Gal
Procedure, shortened: as §1

GlcNAc(b1-3)GalNAc = molecular target: GlcNAc(b1-3)GalNAc
Procedure, shortened: as §1

GlcNAc(b1-6)GalNAc = molecular target: GlcNAc(b1-6)GalNAc
Procedure, shortened: as §1

Man(a1-2)Man(a1-3)Man = molecular target: Man(a1-2)Man(a1-3)Man
Procedure, shortened: as §1

[16] = molecular target: Neu5Ac(a2-3)Gal(b1-4)GlcNAc(b1-3)Gal(b1-4)GlcNAc
Procedure, shortened: as §1

[17] = molecular target: Neu5Ac(a2-3)Gal(b1-4)[Fuc(a1-3)]GlcNAc(b1-3)Gal
Procedure, shortened: as §1

[18] = molecular target: Neu5Ac(a2-3)Gal(b1-4)[Fuc(a1-3)]GlcNAc(b1-3)Gal(b1-4)GlcNAc
Procedure, shortened: as §1

[19] = molecular target: Neu5Ac(a2-3)Gal6S(b1-4)GlcNAc
Procedure, shortened: as §1

[20] = molecular target: Neu5Ac(a2-8)Neu5Ac(a2-3)[GalNAc(b1-4)]Gal(b1-4)Glc
Procedure, shortened: as §1

[21] = molecular target: Neu5Gc(a2-6)Gal(b1-4)GlcNAc
Procedure, shortened: as §1

B1: IDGF2 (Drosophila melanogaster), Q9V3D4 (protein)
chain: MKAWIWFTFVACLFAASTEAASNLVCYYDSSSYTREGLGKLLNPDLEIALQFCSHLVYGYAGLRGENLQAYSMNENLDIYKHQFSEVTSLKRKYPHLKVLLSVGGDHDIDPDHPNKYIDLLEGEKVRQIGFIRSAYDLVKTYGFDGLDLAYQFPKNKPRKVHGDLGLAWKSIKKLFTGDFIVDPHAALHKEQFTALVRDVKDSLRADGFLLSLTVLPNVNSTWYFDIPALNGLVDFVNLATFDFLTPARNPEEADYSAPIYHPDGSKDRLAHLNADFQVEYWLSQGFPSNKINLGVATYGNAWKLTKDSGLEGVPVVPETSGPAPEGFQSQKPGLLSYAEICGKLSNPQNQFLKGNESPLRRVSDPTKRFGGIAYRPVDGQITEGIWVSYDDPDSASNKAAYARVKNLGGVALFDLSYDDFRGQCSGDKYPILRAIKYRLHHHHHH
Question: Which “glycan array binding signal (z-score)” value [1] does the source give for B1 here?
Answer: -0.463

Question: And the “glycan array binding signal (z-score)” value [2]?
Answer: -0.26

Question: What about the “glycan array binding signal (z-score)” value [3] of the same binder?
Answer: -0.274

Question: What about the “glycan array binding signal (z-score)” value [4] of the same binder?
Answer: 8.27

Question: And the “glycan array binding signal (z-score)” value [5]?
Answer: 6.99

Question: What about the “glycan array binding signal (z-score)” value [6] of the same binder?
Answer: 7.65

Question: And the “glycan array binding signal (z-score)” value [7]?
Answer: 0.706

Question: And the “glycan array binding signal (z-score)” value [8]?
Answer: 0.936

Question: And the “glycan array binding signal (z-score)” value [9]?
Answer: -0.319

Question: What about the “glycan array binding signal (z-score)” value [10] of the same binder?
Answer: -0.365

Question: And the “glycan array binding signal (z-score)” value [11]?
Answer: -0.273

Question: And the “glycan array binding signal (z-score)” value (Gal(a1-4)Gal(b1-4)Gal)?
Answer: -0.196

Question: What about the “glycan array binding signal (z-score)” value (Gal(a1-4)Gal(b1-4)GalNAc) of the same binder?
Answer: -0.481

Question: What about the “glycan array binding signal (z-score)” value (Gal(b1-3)Gal) of the same binder?
Answer: 0.071

Question: What about the “glycan array binding signal (z-score)” value [12] of the same binder?
Answer: 0.056

Question: What about the “glycan array binding signal (z-score)” value [13] of the same binder?
Answer: -0.325

Question: What about the “glycan array binding signal (z-score)” value [14] of the same binder?
Answer: 0.072

Question: What about the “glycan array binding signal (z-score)” value (GalNAc(a1-3)GalNAc) of the same binder?
Answer: -0.398

Question: And the “glycan array binding signal (z-score)” value [15]?
Answer: -0.223

Question: What about the “glycan array binding signal (z-score)” value (GlcNAc(b1-3)Gal) of the same binder?
Answer: 0.066

Question: What about the “glycan array binding signal (z-score)” value (GlcNAc(b1-3)GalNAc) of the same binder?
Answer: 0.032

Question: What about the “glycan array binding signal (z-score)” value (GlcNAc(b1-6)GalNAc) of the same binder?
Answer: -0.197

Question: And the “glycan array binding signal (z-score)” value (Man(a1-2)Man(a1-3)Man)?
Answer: -0.128

Question: What about the “glycan array binding signal (z-score)” value [16] of the same binder?
Answer: -0.3

Question: And the “glycan array binding signal (z-score)” value [17]?
Answer: 0.239

Question: What about the “glycan array binding signal (z-score)” value [18] of the same binder?
Answer: 0.148

Question: What about the “glycan array binding signal (z-score)” value [19] of the same binder?
Answer: -0.073

Question: What about the “glycan array binding signal (z-score)” value [20] of the same binder?
Answer: -0.271

Question: And the “glycan array binding signal (z-score)” value [21]?
Answer: 0.622
